KCNQ2 inh: rat KCNQ2 potassium channel inhibitors, primary screen, cell-based, CHO-K1, FluxOR thallium flux, B-score; 20 min; stronger effect = lower value; B-score at 10 µM; hit rate 1.1% among 310,000;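 active = fluorescence ratio B-score at most minus 3 library SDs, with starting brightness B-score within 2 library SDs, cut at about -5.5 in these data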
KCNQ2 pot: potentiators of rat KCNQ2 potassium channel. Potassium voltage-gated channel subfamily KQT member 2 (Rattus norvegicus), O88943. CHO-K1 KCNQ2, FluxOR thallium flux fluorescence; stronger effect = higher value. B-score at 10 µM. hit rate 0.54% among 310,000;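 active = fluorescence ratio B-score at least 3 SD of library B-scores, with initial fluorescence B-score within 3 of them, cut at about 5.3 in these data; same plate scores as AID 2156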;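 also: B-score of peak minus minimum over baseline fluorescence ratio after K+ and Tl+ stimulus; positive B-score means potentiation of KCNQ2 with more thallium influx and brighter signal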
KCNQ2 block conf: rat KCNQ2 potassium channel inhibitors, confirmation, cell-based, thallium flux; shares compounds with KCNQ2 inh; activity change, negative = inhibition, % at 10 µM; hit rate 57% among 1,000; KCNQ2-expressing cells, inhibition; stronger effect = lower value;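 also: 0% = vehicle wells and values are ratio percent relative to vehicle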
KCNQ1 spec: human KCNQ1 channel inhibition, counter-screen for KCNQ2 inhibitor project, cell-based, FluxOR thallium flux; shares compounds with KCNQ2 inh; KCNQ1-expressing cells, FluxOR thallium flux fluorescence; stronger effect = lower value; activity change, negative = inhibition, % at 10 µM; hit rate 15% among 1,000;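 active = activity change at least 3 SD of negative controls below their mean in both duplicate wells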;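 also: CHO cells stably transfected with KCNQ1 and depolarized by potassium stimulus; peak minus minimum fluorescence over baseline after thallium addition; 0% = vehicle negative control and -100% = blank without thallium stimulus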
CHO parental ctr: thallium flux change in parental CHO cells, counter-screen for KCNQ2 inhibitor project; shares compounds with KCNQ2 inh; stronger effect = lower value; activity change, % at 10 µM; hit rate 14% among 1,000;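 also: 0% = vehicle negative controls with stimulus buffer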
KCNQ2 inh confirm: rat KCNQ2 channel inhibitors, confirmation, cell-based, automated patch clamp, single concentration | hit rate 49% among 550 | shares compounds with KCNQ2 inh | KCNQ2-expressing cells, automated patch clamp current | calls only at 10 µM
* = called active by the depositor; i = inactive; . = not tested or not shown; + = active, no number. An excerpt weighted towards active compounds, which were near 1.6% of everything screened. Unless noted, no rule for the calls is given here.

SMILES	KCNQ2 inh	KCNQ2 pot	KCNQ2 block conf	KCNQ1 spec	CHO parental ctr	others
N#C/C(=C\c1ccc(OCc2cccc(C(=O)O)c2)cc1)C(=O)NCc1ccco1	i	.	.	.	.
CC(=O)C1=C(C)NC(SCC(=O)c2ccc(F)cc2)=C(C#N)C1c1ccco1 (stereo not given)	i	4.83	.	.	.
Cc1ccccc1OCc1nc(C#N)c(N2CCCC2)o1	i	.	.	.	.
NC(=O)CC(NC(=O)c1ccc(Br)cc1)c1ccc(N2CCCCCC2)c([N+](=O)[O-])c1 (stereo not given)	i	0.95	.	.	.
Cc1ccn2c(/C=N/OCc3cccc(F)c3)c(-c3ccc(Cl)cc3)nc2c1	-7.84*	-7.84	-18.5%*	i	i	KCNQ2 inh confirm=i
CCN1CCN(Cc2ccc(NC(=O)c3cc(NC(=O)C(=O)c4c[nH]c5ccccc45)cc(OC)c3)cc2C(F)(F)F)CC1	i	.	.	.	.
Cc1cc(C(=O)NC2CCCN(Cc3ccccc3F)C2)n[nH]1 (stereo not given)	i	.	.	.	.
CC1=C(C(=O)NC(C)c2ccccc2)C2(CCC(C)CC2)OC1=O (stereo not given)	i	.	.	.	.
CC(Nc1ccc2c(c1)OCCO2)C(=O)N1c2ccccc2CC1C (stereo not given)	i	.	.	.	.
O=C(Nn1c(SCc2cccc([N+](=O)[O-])c2)nc2ccccc2c1=O)c1ccccc1	-8.92*	-8.92	-37.5%*	-40.5%*	-32.5%*	KCNQ2 inh confirm=+
CCCn1c(=O)c(C(=O)NCCc2ccc(OC)cc2)c(O)c2ccccc21	-8.18*	-8.18	i	i	i
COc1ccccc1C(=O)NC(=O)COC(=O)Cn1cnc2c1c(=O)n(C)c(=O)n2C	i	.	.	.	.
O=C(O)COc1ccccc1Cc1ccccc1	i	.	.	.	.
CCOc1ccccc1-c1nnc(SCC(=O)NC2CC2)n1CC	i	.	.	.	.
COc1ccc(CNCC(O)(c2ccc(Cl)cc2)c2ccc(Cl)cc2)cc1	-7.71*	-7.71	i	i	i
O=C(Nc1ccc(C(=O)O)cc1)/C(=C\c1ccccc1)NC(=O)c1ccco1	i	0.24	.	.	.
Cc1ccc(NC(=O)CN2C(=O)NC(Cc3ccccc3)C2=O)c(Br)c1 (stereo not given)	i	.	.	.	.
CC(C(=O)NCC1CCCCC1)N(C)Cc1ccc(Cl)cc1 (stereo not given)	-6.74*	-6.74	i	i	i
CCc1ccc(CN(C)C(=O)C2CCC(=O)N(Cc3ccccn3)C2)cc1 (stereo not given)	i	.	.	.	.
Cc1cc2nnc(SCC(=O)NCc3ccco3)n2c2ccccc12	i	8.71*	.	.	.
Cc1ccc(CN=c2c([N+](=O)[O-])nn(-c3cccc(C)c3)n2O)cc1	-7.01*	-7.01	-19.0%*	i	i	KCNQ2 inh confirm=i
CC(C)(C)C(=O)Cn1c(=N)n(Cc2ccccc2)c2ccccc21	-6.24*	-6.24	.	.	.
NC(=O)c1ccc(NC(=O)COc2coc(CN3CCc4ccccc4C3)cc2=O)cc1	i	0.01	.	.	.
Cc1ccc(-c2nnc(Cc3ccc([N+](=O)[O-])cc3)o2)cc1	i	.	.	.	.
Cc1ccc(NC(=O)c2cccc3c2C(=O)N(C2CCCCC2)C3)c(Cl)c1	i	.	.	.	.
SMILES	KCNQ2 inh	KCNQ2 pot	KCNQ2 block conf	KCNQ1 spec	CHO parental ctr	others
OCC1(Cc2ccc(F)cc2)CCCN(CCCC(F)(F)F)C1 (stereo not given)	i	.	.	.	.
CC1=NN(C(=O)COc2ccccc2C)C(O)(c2ccc(Cl)cc2)C1 (stereo not given)	-8.12*	-8.12	-24.0%*	i	i	KCNQ2 inh confirm=+
COc1cc(C2CC(=O)c3c(O)cc(O)cc3O2)ccc1O (stereo not given)	i	.	.	.	.
O=C(Oc1ccccc1C(=S)N1CCOCC1)c1cccc([N+](=O)[O-])c1	i	0.06	.	.	.
O=C(COc1ccc(S(=O)(=O)N2CCCC2)cc1)N1CCCCC1	i	0.88	.	.	.
Cc1nc(Sc2ccc(Br)cc2)c(C#N)c(C)c1[N+](=O)[O-]	-7.65*	-7.65	-20.5%*	i	i	KCNQ2 inh confirm=i
CC1CN(C(=O)c2cc(-c3ccc(Cl)s3)nc3ccccc23)CC(C)O1 (stereo not given)	-8.53*	-8.53	-33.0%*	i	i	KCNQ2 inh confirm=+

Screening results as filed in PubChem.
